The structures appear in SMILES notation. About 79,000 compounds went through this panel and 15% of them were active in at least one assay; those are over-represented in the sample as a whole. Values without a mark were called inactive. Calls of active or inactive are those of the source. Rule as the data show it: active = growth inhibition above about 70%; inactive = the rest.

A short description of test [1]: NCI Yeast Anticancer Drug Screen. Data for the rad50 strain (AID 155).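 Also: 0% = growth of vehicle-only cultures of the same strain.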 The following applies: S. cerevisiae rad50 strain growth inhibition, stronger effect = higher value. The method, boiled down: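 A DNA repair-deficient yeast mutant serves as the test organism; compound-induced growth inhibition is calculated against vehicle-treated cells.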
Test [2] can be described thus: NCI Yeast Anticancer Drug Screen. Data for the mec2-1 strain (AID 157). The following applies: S. cerevisiae mec2-1 strain, stronger effect = higher value. In outline:
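Cells of the genetically defined mec2-1 yeast strain are incubated with test compound. Inhibition of growth is calculated against vehicle-treated controls.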

A short description of test [3]: NCI Yeast Anticancer Drug Screen. Data for the sgs1 mgt1 strain (AID 161).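 Also: 0% = growth of cultures given vehicle only.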 The following applies: S. cerevisiae sgs1 mgt1 strain, stronger effect = higher value. The method, boiled down: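 Genetically altered yeast, compound exposure, growth inhibition relative to vehicle.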
The nature of test [4]: NCI Yeast Anticancer Drug Screen. Data for the cln2 rad14 strain (AID 165).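 Also: 0% = growth equal to vehicle treated cultures.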 The following applies: S. cerevisiae cln2 rad14 strain, stronger effect = higher value. In outline: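 The screen exposed genetically defined yeast (cln2 rad14) to test compounds and scored growth inhibition relative to vehicle-treated controls.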
Test [5] in a line: NCI Yeast Anticancer Drug Screen. Data for the bub3 strain (AID 167). The following applies: S. cerevisiae bub3 mutant strain, stronger effect = higher value. In outline:
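Inhibition values come from growth of compound-treated mutant yeast normalised to vehicle-treated controls.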

Test [6] in a line: NCI Yeast Anticancer Drug Screen. Data for the mlh1 rad18 strain (AID 175). The settings on record: S. cerevisiae mlh1 rad18 strain growth inhibition, stronger effect = higher value. The method, boiled down:
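Compound-treated yeast growth, normalised to vehicle controls. Strain bears defined DNA repair mutations.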

[7] abbreviates: at 5.0 µM (retest, dose inferred, filed as 0.5).
The mark [8] stands for this setting: at 50.0 µM (retest, dose inferred, filed as 5.0).

Regarding `CCCCCCCCCN(CCCCCCCCC)CC(O)c1cc2c(c3ccccc13)CCCC2` (configuration not stated), the growth inhibition is 9% in test [1] (setting [7]); 93% (active) in test [1] (setting [8]); 99% (active) in test [1] (at 50.0 µM); 38% in test [2] (setting [7]); 96% (active) in test [2] (setting [8]); 91% (active) in test [2] (at 50.0 µM). The growth inhibition in test [3] (setting [7]) was 53%; in test [3] (setting [8]), 97% (active); in test [3] (at 50.0 µM), 99% (active); in test [4] (setting [7]) it was 7%; in test [4] (setting [8]), 90% (active); in test [4] (at 50.0 µM), 98.9% (active). In addition, the growth inhibition is 11% in test [5] (setting [7]); 93% (active) in test [5] (setting [8]); 95.8% (active) in test [5] (at 50.0 µM); 46% in test [6] (setting [7]); 95% (active) in test [6] (setting [8]); 98.8% (active) in test [6] (at 50.0 µM).
As to `O=C1CCCC/C1=C(\Br)I`, the growth inhibition in test [1] (setting [7]) was 35%; in test [1] (setting [8]), 99% (active); in test [1] (at 50.0 µM), 89.1% (active); in test [2] (setting [7]), 31%; in test [2] (setting [8]), 100% (active); in test [2] (at 50.0 µM), 92.3% (active). Besides, the growth inhibition in test [3] (setting [7]) is 28%; in test [3] (setting [8]) it was 100% (active); in test [3] (at 50.0 µM), 91.2% (active); in test [4] (setting [7]) it was 19%; in test [4] (setting [8]), 93% (active); in test [4] (at 50.0 µM) it was 91.4% (active). Further, the growth inhibition in test [5] (setting [7]) was 45%; in test [5] (setting [8]) it was 100% (active); in test [5] (at 50.0 µM), 89.1% (active); in test [6] (setting [7]), 31%; in test [6] (setting [8]), 99% (active); in test [6] (at 50.0 µM), 93% (active).
As for `O=C1Sc2sc(=S)sc2SC1c1ccccc1` (configuration not stated), the growth inhibition was -4% in test [1] (setting [7]); 87% (active) in test [1] (setting [8]); 40.5% in test [1] (at 50.0 µM); -1% in test [2] (setting [7]); 91% (active) in test [2] (setting [8]); 36.5% in test [2] (at 50.0 µM). Further, the growth inhibition in test [3] (setting [7]) is 5%; in test [3] (setting [8]) it was 98% (active); in test [3] (at 50.0 µM), 82.2% (active); in test [4] (setting [7]) it was -1%; in test [4] (setting [8]), 79% (active); in test [4] (at 50.0 µM) it was 58.1%. For the same compound, the growth inhibition in test [5] (setting [7]) was -4%; in test [5] (setting [8]), 95% (active); in test [5] (at 50.0 µM) it was 32.6%; in test [6] (setting [7]) it was 2%; in test [6] (setting [8]), 97% (active); in test [6] (at 50.0 µM), 90.5% (active).
As to `Cc1ccc(S(=O)(=O)Nc2ccc3c(c2)Cc2cc([N+](=O)[O-])ccc2-3)cc1`, the growth inhibition in test [1] (setting [7]) was 45%; in test [1] (setting [8]), 60%; in test [1] (at 50.0 µM) it was 78% (active); in test [2] (setting [7]) it was 24%; in test [2] (setting [8]), 58%; in test [2] (at 50.0 µM), 45.8%. Further, the growth inhibition is 42% in test [3] (setting [7]); 62% in test [3] (setting [8]); 67.2% in test [3] (at 50.0 µM); 45% in test [4] (setting [7]); 52% in test [4] (setting [8]); 48.3% in test [4] (at 50.0 µM). In addition, the growth inhibition in test [5] (setting [7]) was 57%; in test [5] (setting [8]) it was 63%; in test [5] (at 50.0 µM), 59.2%; in test [6] (setting [7]), 58%; in test [6] (setting [8]), 69%; in test [6] (at 50.0 µM), 81.3% (active).
Consider `O=C(O)/C(=C/c1c(O)ccc2ccccc12)c1csc(-c2nc(/C(=C\c3c(O)ccc4ccccc34)C(=O)O)cs2)n1`, for which the growth inhibition was 74% (active) in test [1] (setting [7]); 74% (active) in test [1] (setting [8]); 89.6% (active) in test [1] (at 50.0 µM); 48% in test [2] (setting [7]); 48% in test [2] (setting [8]); 92% (active) in test [2] (at 50.0 µM). Besides, the growth inhibition in test [3] (setting [7]) is 74% (active); in test [3] (setting [8]), 74% (active); in test [3] (at 50.0 µM), 92% (active); in test [4] (setting [7]), 46%; in test [4] (setting [8]) it was 46%; in test [4] (at 50.0 µM), 90% (active). For the same compound, the growth inhibition in test [5] (setting [7]) is 49%; in test [5] (setting [8]), 49%; in test [5] (at 50.0 µM), 90.2% (active); in test [6] (setting [7]), 68%; in test [6] (setting [8]), 68%; in test [6] (at 50.0 µM), 88% (active).
On to `Cc1ccc2nc(-[n+]3cc4ccccc4cc3C)ccc2c1`, for which the growth inhibition in test [1] (setting [7]) is 9%; in test [1] (setting [8]) it was 99% (active); in test [1] (at 50.0 µM), 89% (active); in test [2] (setting [7]) it was 1%; in test [2] (setting [8]) it was 100% (active); in test [2] (at 50.0 µM), 87.6% (active). Also, the growth inhibition is 3% in test [3] (setting [7]); 99% (active) in test [3] (setting [8]); 89.3% (active) in test [3] (at 50.0 µM); -1% in test [4] (setting [7]); 83% (active) in test [4] (setting [8]); 17.2% in test [4] (at 50.0 µM). For the same compound, the growth inhibition in test [5] (setting [7]) is 1%; in test [5] (setting [8]) it was 100% (active); in test [5] (at 50.0 µM), 87.7% (active); in test [6] (setting [7]) it was 5%; in test [6] (setting [8]) it was 98% (active); in test [6] (at 50.0 µM), 87.3% (active).
`CCCCCCCCCCCCCCCCCCOP(=O)([O-])OC1CC[N+](C)(C)CC1`: the growth inhibition in test [1] (setting [7]) is 93% (active); in test [1] (setting [8]), 99% (active); in test [1] (at 50.0 µM) it was 90% (active); in test [2] (setting [7]), 98% (active); in test [2] (setting [8]) it was 99% (active); in test [2] (at 50.0 µM), 92.5% (active). Also, the growth inhibition in test [3] (setting [7]) is 98% (active); in test [3] (setting [8]), 99% (active); in test [3] (at 50.0 µM), 91% (active); in test [4] (setting [7]) it was 96% (active); in test [4] (setting [8]) it was 99% (active); in test [4] (at 50.0 µM), 90.2% (active). Moreover, the growth inhibition was 97% (active) in test [5] (setting [7]); 99% (active) in test [5] (setting [8]); 89% (active) in test [5] (at 50.0 µM); 97% (active) in test [6] (setting [7]); 99% (active) in test [6] (setting [8]); 92.5% (active) in test [6] (at 50.0 µM).
Turning to `Oc1ccc2ccc3ccccc3c2c1`, the growth inhibition is 5% in test [1] (setting [7]); 99% (active) in test [1] (setting [8]); 99.5% (active) in test [1] (at 50.0 µM); 2% in test [2] (setting [7]); 99% (active) in test [2] (setting [8]); 99.5% (active) in test [2] (at 50.0 µM). For the same compound, the growth inhibition is 5% in test [3] (setting [7]); 99% (active) in test [3] (setting [8]); 99.5% (active) in test [3] (at 50.0 µM); -3% in test [4] (setting [7]); 99% (active) in test [4] (setting [8]); 99.5% (active) in test [4] (at 50.0 µM). Besides, the growth inhibition is -3% in test [5] (setting [7]); 98% (active) in test [5] (setting [8]); 99.5% (active) in test [5] (at 50.0 µM); 2% in test [6] (setting [7]); 99% (active) in test [6] (setting [8]); 99.5% (active) in test [6] (at 50.0 µM).
With `N#Cc1cc2cccn2c2c1cnn2-c1ccccc1`, the growth inhibition is -6% in test [1] (setting [7]); -5% in test [1] (setting [8]); 19% in test [1] (at 50.0 µM); 8% in test [2] (setting [7]); 4% in test [2] (setting [8]); -6.8% in test [2] (at 50.0 µM). For the same compound, the growth inhibition in test [3] (setting [7]) is -1%; in test [3] (setting [8]), -11%; in test [3] (at 50.0 µM), -1.5%; in test [4] (setting [7]), 3%; in test [4] (setting [8]), 7%; in test [4] (at 50.0 µM), 9.65%. Moreover, the growth inhibition in test [5] (setting [7]) is 6%; in test [5] (setting [8]), 5%; in test [5] (at 50.0 µM), -46.9%; in test [6] (setting [7]), -10%; in test [6] (setting [8]), 12%; in test [6] (at 50.0 µM) it was -2.95%.

For the origin of these results see PubChem BioAssay (NCI).
